Records with an inconclusive call do not appear. Active and inactive are the calls of the source. Calls follow the shape of the dose curve; as a rule, active = well fitted inhibition curve with a large enough effect; inconclusive = small, poorly fitted or top-dose-only effect; inactive = flat fitted curve, though single readings scatter.
Columns and labels:
Assay in all cases: qHTS profiling for inhibitors of Plasmodium falciparum proliferation (AID 504749); also: nearly all actives have a fitted effect of over 60% in size
Details in all cases: P. falciparum in erythrocytes, SYBR Green DNA, 72 h; series mostly up to 28.7 µM
CP325 = test system: CP325
How it was run: (§1)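 SYBR Green fluorescence of parasite DNA, read after lysis and overnight dark incubation, measured growth over 72 h in erythrocyte culture at 0.3% parasitemia and 2.5% hematocrit. Data normalised to DMSO and 0.29 uM artemisinin, with plate-drift correction.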

CP329 = test system: CP329
How it was run: as §1

CP335 = test system: CP335
How it was run: as §1

DFO2036 = test system: DFO2036
How it was run: as §1

DIV14 = test system: DIV14
How it was run: as §1

DIV17 = test system: DIV17
How it was run: as §1

DIV30 = test system: DIV30
How it was run: as §1

Dd2 = test system: Dd2
How it was run: as §1

ECU = test system: ECU
How it was run: as §1

FAB9 = test system: FAB9
How it was run: as §1

GB4 = test system: GB4
How it was run: as §1

HB3 = test system: HB3
How it was run: as §1

ICS = test system: ICS
How it was run: as §1

JCK = test system: JCK
How it was run: as §1

N140 = test system: N140
How it was run: as §1

P93_24 = test system: P93_24
How it was run: as §1

P94_40 = test system: P94_40
How it was run: as §1

PAD = test system: PAD
How it was run: as §1

PC15 = test system: PC15
How it was run: as §1

PC26 = test system: PC26
How it was run: as §1

Measured: Potency
Potency is read from the fitted curve at half-maximal effect.

OCC(O)CS (stereo not given)
inactive: all assays above

Cc1ccc(S(=O)(=O)NC(=O)NC2CCCCCCC2)cc1
inactive: all assays above

O=C(CN1CCNCC1)NC1CCCCC1
inactive: all assays above

CN1C(C)(C)CCCC1(C)C
inactive: all assays above

CNCc1ccccc1
inactive: all assays above

CCCCCCCCCCCCCCCCN
inactive: all assays above

O=c1[nH]cnc2nc[nH]c12
inactive: all assays above

COc1ccccc1OC(=O)Oc1ccccc1OC
inactive: all assays above

CCCCC1(COC(=O)CCC(=O)O)C(=O)N(c2ccccc2)N(c2ccccc2)C1=O
inactive: all assays above

O=c1[nH]c2cc(C(F)(F)F)c(N3CCOCC3)cc2n(CP(=O)(O)O)c1=O
inactive: all assays above

NC(N)=NS(=O)(=O)c1ccc(N)cc1
inactive: all assays above

CCN(CC)CCc1nc(-c2ccccc2)no1
inactive: all assays above

CCCOC(=O)c1ccc(N)cc1
inactive: all assays above

Cc1c(C(=O)NCCO)[n+](=O)c2ccccc2n1[O-]
inactive: all assays above

COc1ccc(O)cc1
inactive: all assays above

Cc1ccc(C(C)C)c(O)c1
inactive: all assays above

CC(N)CCCC(C)(C)O (stereo not given)
inactive: all assays above

Cc1onc(-c2ccccc2)c1-c1ccc(S(N)(=O)=O)cc1
inactive: all assays above

CC(C(=O)O)c1ccc2c(c1)Cc1cccnc1O2 (stereo not given)
inactive: all assays above

O=C(Cn1ccnc1[N+](=O)[O-])NCc1ccccc1
inactive: all assays above

O=C1c2cccc(O)c2C(=O)c2c(O)cccc21
inactive: all assays above

Cc1cc(=O)[nH]c(=S)[nH]1
inactive: all assays above

CCOc1ccc(C(=O)OCCN(CC)CC)cc1
inactive: all assays above

NS(=O)(=O)c1ccc(NC(=O)CCC(=O)O)cc1
inactive: all assays above

C=CCSCC1Nc2cc(Cl)c(S(N)(=O)=O)cc2S(=O)(=O)N1 (stereo not given)
inactive: all assays above

CC(=O)NCc1c(I)c(NC(C)=O)c(I)c(C(=O)O)c1I
active: JCK 11.2 µM
inactive: all other assays above

O=C(O)CCCc1ccccc1
inactive: all assays above

Source: PubChem BioAssay (NCATS)
